Measured values: PubChem BioAssay (NCI)
The panel holds about 83,000 compounds, 20% with a hit somewhere; the sample as a whole holds those more often.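 Single-dose data. Exposure time 48 hours. Values below 10 considered active.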 Calls of active or inactive are those of the source.

tested on: HOP-62 NSCLC; assay: NCI-60 one-dose screen, 48 h (100 = growth as untreated, 0 = no growth, -100 = all killed); conditions: 10 µM unless noted

Compound	growth
CO[C@H]1CC(c2ccc[nH]2)=N[C@]12O[C@@H](C)C[C@@H]1CCCCCCCc3ccc([nH]3)[C@H]12	14.8% (inactive)
COc1ccc2c(O)cc3c(c2c1)[C@H](CCl)CN3C(=O)c1cc2cc(NC(=O)CCN3CCOCC3)ccc2[se]1	-79.7% (active)
O=c1c(/C=C/c2c(O)ccc3ccccc23)nnc2sc(-c3cccc([N+](=O)[O-])c3)nn12	31% (inactive)
CC1(C)CCC[C@]23C(=O)O[C@](O)(C(=O)C4=C[C@@](C)(/C=C/CCCc5ccc6ccc7cccc8ccc5c6c78)CC[C@@]42O)[C@@H]13	-66.1% (active)
CCOC(=O)CC1C(CNC(=O)NC)OC(n2cnc3c(NC(=O)Nc4ccccc4)ncnc32)C1O[Si](C)(C)C(C)(C)C (centres undefined)	78.9% (inactive)
COc1ccc(-c2ccc(-c3ccc(C(=N)N)nc3)s2)cc1	-54.9% (active)
COc1ccc(Cn2cc3c(c2)-c2oncc2CC3)cc1	58.8% (inactive)
O=[N+]([O-])c1ccc(Oc2cccc3c(Oc4ccc([N+](=O)[O-])cc4[N+](=O)[O-])cccc23)c([N+](=O)[O-])c1	79.6% (inactive)
CCCCCN(CCCCC)CC(O)c1c(Cl)ccc2ccccc12 (centres undefined)	80.5% (inactive)
Cn1cc(-c2csc(-c3cn(C)c4ccc(F)cc34)n2)c2cnccc21	-70.9% (active)
CNC1=C([N+](=O)[O-])C(c2ccc(OC)cc2)C(C#N)=C(c2ccc[nH]2)O1 (centres undefined)	99% (inactive)
Cc1cc(C(=O)Nc2cc(Nc3ncccc3-c3ncnc4nc[nH]c34)ccc2F)cc(C(C)(C)C#N)c1	48.5% (inactive)
COC(=O)CNC(=O)c1ccc(NC(=O)c2[nH]c(C)c(Cl)c2Cl)c(O[C@H]2CCNC2)c1	95.6% (inactive)
FC(F)(F)c1cccc(-c2nnn(Cc3cc(-c4cccc(Cl)c4)no3)n2)c1	108% (inactive)
O=C(Nc1ncc(Cc2ccccc2)s1)c1ccc2c(c1)OCCO2	25.5% (inactive)
CCOC(=O)c1ccc2c(c1)[n+](=O)c(C(C)=O)c(C(F)(F)F)n2[O-]	25.5% (inactive)
O=C(Nc1ccccc1C(F)(F)F)C1=NCCCCN1	100% (inactive)
CCCCCC(C)(O)C(C(=O)O)c1ccccc1 (centres undefined)	101% (inactive)
Nc1ncnc2c1N=C(c1ccc([N+](=O)[O-])cc1)CC(c1ccc3c(c1)OCO3)N2 (centres undefined)	86.6% (inactive)
COc1cc2c(cc1OC)CC[N+](CCC[N+](C)(C)C)=C2	84% (inactive)

Compound	growth
O=C1Nc2ccccc2/C1=C/c1cccn1CCCCCCn1c2ccccc2c(=O)c2ccccc21	63.2% (inactive)
CCCS(=O)(=O)Nc1cccc(Nc2ncnc3cc(NC(=O)CCl)ccc23)c1Cl	-77.3% (active)
Cc1ccc(C23CCC(=O)N2CCc2cncn23)cc1 (centres undefined)	94.8% (inactive)
Cc1ccc(-c2nn(CC(=O)N3CCOCC3)c(N)c2C#N)cc1	108% (inactive)
COC(=O)[C@H](C)NC(=O)[C@@H]1CCCN1C(=O)CNC(=O)[C@H](C)N	114% (inactive)
O=C1c2c(c3c4cccnc4[nH]c3c3ccc4ccccc4c23)C(=O)N1O	55.8% (inactive)
C#CCOc1cccc(Nc2ncnc3c(NC(=O)CCl)cccc23)c1	95.7% (inactive)
COc1ccc(CNc2c3ccccc3nc3ccccc23)cc1OC	34.5% (inactive)
COc1ccc(-c2csc(NC(=O)CSc3nc(C)cc(=O)[nH]3)n2)cc1	118% (inactive)
O=C(CNc1ncco1)Nc1ccc(S(=O)(=O)c2ccc(NC(=O)CNc3ncco3)cc2)cc1	32.7% (inactive)
Cc1c2cnccc2c(C)c2c1c1cc(C(=O)O)ccc1n2C	-8.17% (active)
COc1ccc(-c2cn(Cc3ccc4c(Br)cc(Br)c(O)c4n3)nn2)cc1	98.4% (inactive)
COC(=O)c1c(C(=O)OC)c2ccc3c4ncccc4ccc3n2c1C(=O)c1ccc(C)cc1	76.7% (inactive)
O=[N+]([O-])c1ccc(N/N=C\c2cc(Cl)ccc2O)nc1	45.6% (inactive)
COc1ccc(C(=O)/C=C/c2ccc(C)cc2)cc1S(N)(=O)=O	78.1% (inactive)
CN1CCN(CC(=O)N(C)c2ccc(N=C(c3ccccc3)c3c(O)[nH]c4ccc([N+](=O)[O-])cc34)cc2)CC1	85.1% (inactive)
C=CC(=O)NCc1cccc(Nc2ncc(Br)c(NCCCNC(=O)C3CCC3)n2)c1	-26.9% (active)
Nc1nc(N)c2c(n1)NC(c1cccc(Nc3ccnc4cc(C(F)(F)F)ccc34)c1)CC(c1ccc(Cl)cc1)=N2 (centres undefined)	52% (inactive)
C=C(C[n+]1ccccc1)[C@@H]1CC[C@]2(C(=O)OC)CC[C@]3(C)[C@H](CC[C@@H]4[C@@]5(C)CCC(=O)C(C)(C)[C@@H]5CC[C@]43C)[C@@H]12	103% (inactive)
